Data on eight compounds can be found in PubChem BioAssay (Tox21).

Values joined by “and” are separate entries in the source; they are usually repeats but may differ in a detail not shown here. Equal entries are not always repeated. Results filed as inconclusive are left out. The source holds several records for some structures; these can differ, active in one and inactive in another. Active and inactive are the calls of the source. Unless noted, the call rests on the fitted dose curve.

Experiment [1] can be described thus: Nuclear factor erythroid 2-related factor 2/antioxidant responsive element (Nrf2/ARE) small molecule agonists: qHTS cell viability counter screen in human keratinocytes (AID 1919968; active means well fitted curve in the direction sought with a large enough effect in the repeat runs; an effect the other way counts as inactive or inconclusive; further: nearly all actives have a fitted effect of over 55% in size). The method in brief:
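Stably transfected HaCaT (KeratinoSens), 1,500/well. Test agents in DMSO were applied for 23 h, 37 C/5% CO2. CellTiter-Fluor was incubated 1 h before the fluorescence read.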

Experiment [2] can be described thus: Nuclear factor erythroid 2-related factor 2/antioxidant responsive element (Nrf2/ARE) small molecule agonists: luciferase reporter gene qHTS assay in human keratinocytes (AID 1919969). Further: nearly all actives have a fitted effect of over 35% in size. Further: potency means the concentration at half of the fitted maximal effect.
Experiment [3] addresses Gonadotropin-releasing hormone receptor (Homo sapiens) (UniProt P30968). The experiment can be described thus: Human gonadotropin-releasing hormone receptor (GnRHR) small molecule agonists, calcium flux assay in GnRHR-HEK293 cells (AID 1920063). Further: nearly all actives have a fitted effect of over 35% in size. The method in brief: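 Stable human GnRHR HEK293 line. 18 h plating, then calcium dye for 1 h at 37 C. Agonist-mode compound addition from DMSO stocks; fluorescence monitored 3 min.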

The target of experiment [4] is KiSS-1 receptor (Homo sapiens) (UniProt Q969F8). The experiment can be described thus: Human kisspeptin (KISS1R) small molecule agonists, calcium flux assay in KISS1R-HEK293 cells (AID 1920064; active means well fitted curve in the direction sought with a large enough effect in the repeat runs; an effect the other way counts as inactive or inconclusive). The method in brief: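 After overnight (18 h) culture at 37 C/5% CO2, human KISS1R-HEK293 cells received calcium dye for 1 h, then test compound; emission at 540 nm (excitation 480 nm) was tracked for 3 min.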
Chain of KiSS-1 receptor (Homo sapiens) (Q969F8 whole entry, looked up): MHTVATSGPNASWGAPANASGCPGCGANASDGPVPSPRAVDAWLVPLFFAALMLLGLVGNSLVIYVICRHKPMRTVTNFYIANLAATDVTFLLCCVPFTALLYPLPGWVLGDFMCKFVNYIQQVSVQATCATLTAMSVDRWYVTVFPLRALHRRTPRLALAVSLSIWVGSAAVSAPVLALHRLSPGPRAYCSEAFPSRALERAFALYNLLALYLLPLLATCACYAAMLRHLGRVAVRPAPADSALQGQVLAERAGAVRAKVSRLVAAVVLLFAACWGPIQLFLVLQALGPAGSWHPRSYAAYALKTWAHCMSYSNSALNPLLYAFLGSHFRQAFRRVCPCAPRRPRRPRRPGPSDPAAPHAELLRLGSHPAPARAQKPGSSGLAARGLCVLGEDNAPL

The nature of experiment [5]: G protein-coupled receptor (GPCR) small molecule agonists, calcium flux assay: HEK293 wild type cell line counter screen (AID 1920065). The method in brief: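 Following 18 h incubation at 37 C/5% CO2, plates got calcium dye for 1 h; compounds, ATP or DMSO were then pinned in and fluorescence followed kinetically (480/540 nm).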
Experiment [6] can be described thus: p53 small molecule agonists, cell-based qHTS assay with human liver microsomes (AID 1963577). The method in brief: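 p53RE-bla cells, 4,000/well, compound added after 5 h, with human liver microsomes 0.5 mg/mL and NADPH 0.5 mg/mL final; 16 h at 37 C, then LiveBLAzer 2 h RT, fluorescence.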
Experiment [7] can be described thus: p53 small molecule agonists, cell-based qHTS assay with rat liver microsomes (AID 1963578). The procedure, abridged:
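p53RE-bla cells, 4,000/well, pre-incubated 5 h, then given compounds plus rat liver microsomes (0.5 mg/mL final) and NADPH (0.5 mg/mL final). Incubation 16 h at 37 C; beta-lactamase reporter read by LiveBLAzer fluorescence after 2 h at room temperature.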

A short description of experiment [8]: p53 small molecule agonists, cell-based qHTS assay with human liver microsomes: qHTS cell viability counter screen (AID 1963579). Further: nearly all actives have a fitted effect of over 45% in size. The procedure, abridged:
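p53RE-bla cells, 4,000/well, dosed 5 hours after plating, with human liver microsomes (0.5 mg/mL final) plus NADPH (0.5 mg/mL final), 16 hours at 37 C. Viability read as CellTiter-Glo luminescence after 30 min at room temperature.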

A short description of experiment [9]: p53 small molecule agonists, cell-based qHTS assay with rat liver microsomes: qHTS cell viability counter screen (AID 1963580). Further: nearly all actives have a fitted effect of over 45% in size. The procedure, abridged: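 Cytotoxicity counter screen: intracellular ATP measured by CellTiter-Glo luminescence in the same wells as the beta-lactamase reporter read, on HCT-116 p53RE-bla cells exposed 16 h at 37 C to compounds with rat liver microsomes and NADPH, each 0.5 mg/mL final.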

Experiment [10] is described as follows: p53 small molecule agonists, cell-based qHTS assay: qHTS cell viability counter screen (AID 1963581). Further: nearly all actives have a fitted effect of over 45% in size. The method in brief: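 qHTS counter screen: 16 h compound exposure at 37 C of p53RE-bla HCT-116 cells (4,000 per well, seeded 5 h prior), cell viability by ATP luminescence.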
Experiment [11] can be described thus: p53 small molecule agonists, cell-based qHTS assay (AID 1963582; active means well fitted activation curve with a large enough effect in the signal ratio in the repeat runs, not every such curve was filed as active; the % refers to the signal ratio). The procedure, abridged:
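Measured: fluorescence from cleaved LiveBLAzer substrate. System: p53RE-bla cells, 16 h compound treatment at 37 C, 2 h substrate step at room temperature.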

For experiment [12], the target named is 5-hydroxytryptamine receptor 2A (Homo sapiens) (UniProt P28223). The experiment can be described thus: 5-hydroxytryptamine receptor 2A (HTR2A) small molecule antagonists, cell-based qHTS assay (AID 1963586). Further: nearly all actives have a fitted effect of over 45% in size. Further: potency means the concentration at half of the fitted maximal effect. The procedure, abridged: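 CHO cells stably expressing human HTR2A were plated for 18 h at 37 C, then loaded with calcium dye for 1 h. Compounds were preincubated 5 min at room temperature before DOI (4 nM solution) was added. Kinetic fluorescence was read for 3 min.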
Chain of 5-hydroxytryptamine receptor 2A (Homo sapiens) (P28223 whole entry, looked up): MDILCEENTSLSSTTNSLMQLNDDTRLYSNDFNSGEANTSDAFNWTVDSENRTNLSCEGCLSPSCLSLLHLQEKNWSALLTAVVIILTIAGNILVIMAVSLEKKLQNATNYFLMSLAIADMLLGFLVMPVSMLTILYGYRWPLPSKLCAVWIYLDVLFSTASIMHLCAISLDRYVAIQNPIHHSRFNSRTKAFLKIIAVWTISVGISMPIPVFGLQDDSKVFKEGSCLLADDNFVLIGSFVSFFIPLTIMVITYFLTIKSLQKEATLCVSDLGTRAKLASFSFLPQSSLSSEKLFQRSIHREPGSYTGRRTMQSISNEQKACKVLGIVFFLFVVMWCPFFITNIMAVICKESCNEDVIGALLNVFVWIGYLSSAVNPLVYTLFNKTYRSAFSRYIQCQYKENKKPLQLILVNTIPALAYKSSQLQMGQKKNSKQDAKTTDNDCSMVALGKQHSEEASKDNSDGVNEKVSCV

For experiment [13] the target is unchanged. In words: 5-hydroxytryptamine receptor 2A (HTR2A) small molecule agonists, cell-based qHTS assay (AID 1963587). Further: nearly all actives have a fitted effect of over 30% in size. Further: potency means the concentration at half of the fitted maximal effect. The procedure, abridged:
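CHO cells stably expressing human HTR2A, plated 18 h, loaded with calcium dye 1 h at 37 C. Agonist mode: compounds added and intracellular calcium fluorescence recorded kinetically for 2 min at 1 sec intervals.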

Experiment [14] addresses Muscarinic acetylcholine receptor M1 (Homo sapiens) (UniProt P11229). In words: Cholinergic receptor muscarinic 1 (CHRM1) small molecule antagonists, cell-based qHTS assay (AID 1963588). Further: nearly all actives have a fitted effect of over 40% in size. The method in brief: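 Compounds were tested at 15 concentrations in three independent runs. Dye-loaded CHRM1-CHO cells were exposed 5 min at room temperature before stimulation by acetylcholine added at 50nM. Intracellular calcium was read kinetically on FDSS for 3 min.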

For experiment [15] the target is unchanged. In words: Cholinergic receptor muscarinic 1 (CHRM1) small molecule agonists, cell-based qHTS assay (AID 1963589). Further: nearly all actives have a fitted effect of over 35% in size. The procedure, abridged: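 Kinetic fluorescence (1 s intervals) of calcium-sensitive dye in human M1 CHO cells after compound addition; cells pre-incubated 18 h at 37 C/5% CO2 and dye-loaded 1 h.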
Experiment [16] can be described thus: cAMP Responsive Elements (CRE) small molecule agonists, cell-based qHTS assay (AID 1963590). The method in brief: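 Test agents in DMSO were incubated 3 h at 37 C/5% CO2 with CRE-bla HEK 293T cells seeded 18 h earlier; LiveBLAzer B/G FRET substrate was added and read after 2 h at room temperature.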
Experiment [17] is described as follows: cAMP Responsive Elements (CRE) small molecule antagonists, cell-based qHTS assay (AID 1963591; active means well fitted inhibition curve with a large enough effect in the signal ratio in the repeat runs, not every such curve was filed as active; the % refers to the signal ratio). The procedure, abridged: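 Reporter line CRE-bla HEK 293T in dialyzed-FBS DMEM; cells preincubated 18 h, treated 3 h with compound plus NKH477 (0.25 uM final); LiveBLAzer FRET, 2 h RT.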
For experiment [18], the target named is Beta-2 adrenergic receptor (Homo sapiens) (UniProt P07550). The experiment can be described thus: Adrenergic beta2 receptor (ADRB2) small molecule antagonists, cell-based qHTS assay (AID 1963592). Further: series mostly up to about 92 µM; nearly all actives have a fitted effect of over 50% in size. The procedure, abridged:
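Assay format: CHO-ADRB2 cells, 18-20hr seeding at 37C/5% CO2, then compound plus 1nM isoproterenol agonist mix for 0.5hr RT. Homogeneous time-resolved fluorescence cAMP detection after 1hr, expressed as 665/615 nm ratio.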

Experiment [19] has as its target D(2) dopamine receptor (Homo sapiens) (UniProt P14416). The experiment can be described thus: Dopamine D2 receptor (DRD2) small molecule agonists, cell-based qHTS assay (AID 1963594). Further: nearly all actives have a fitted effect of over 35% in size. The method in brief:
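HEK293 cells stably expressing human DRD2, pre-treated with PDE inhibitor Ro20-1724 (0.1 mM final) and compound 10 min at room temperature, then stimulated with NKH477 (200nM […]) for 30 min. cAMP read by HTRF (665/620 nm).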

Experiment [20] shares this target. In words: Dopamine D2 receptor (DRD2) small molecule antagonists, cell-based qHTS assay (AID 1963595; active means well fitted inhibition curve with a large enough effect in the signal ratio in the repeat runs, with a control signal flat; the % refers to the signal ratio). The procedure, abridged: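 Antagonism was scored as restored cAMP in HEK293-DRD2 cells. These cells were stimulated with 200 nM NKH477 and 12 nM quinpirole for 30 min at room temperature, in the presence of 0.1 mM Ro20-1724.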
On the % scale 0 is the no-effect control and ±100 the full control effect.

Chain of Beta-2 adrenergic receptor (Homo sapiens) (P07550 whole entry, looked up): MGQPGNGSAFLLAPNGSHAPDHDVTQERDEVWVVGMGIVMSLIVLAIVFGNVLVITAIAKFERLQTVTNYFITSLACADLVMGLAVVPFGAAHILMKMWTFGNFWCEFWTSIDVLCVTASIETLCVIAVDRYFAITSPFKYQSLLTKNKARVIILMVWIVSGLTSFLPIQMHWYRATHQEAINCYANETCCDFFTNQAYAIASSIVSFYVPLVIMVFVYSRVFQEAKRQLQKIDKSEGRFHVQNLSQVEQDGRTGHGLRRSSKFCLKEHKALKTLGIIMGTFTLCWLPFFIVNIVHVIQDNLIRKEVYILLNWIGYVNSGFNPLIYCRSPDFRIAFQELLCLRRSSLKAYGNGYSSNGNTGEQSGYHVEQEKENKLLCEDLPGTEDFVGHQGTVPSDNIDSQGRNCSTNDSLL
Chain of D(2) dopamine receptor (Homo sapiens) (P14416 whole entry, looked up): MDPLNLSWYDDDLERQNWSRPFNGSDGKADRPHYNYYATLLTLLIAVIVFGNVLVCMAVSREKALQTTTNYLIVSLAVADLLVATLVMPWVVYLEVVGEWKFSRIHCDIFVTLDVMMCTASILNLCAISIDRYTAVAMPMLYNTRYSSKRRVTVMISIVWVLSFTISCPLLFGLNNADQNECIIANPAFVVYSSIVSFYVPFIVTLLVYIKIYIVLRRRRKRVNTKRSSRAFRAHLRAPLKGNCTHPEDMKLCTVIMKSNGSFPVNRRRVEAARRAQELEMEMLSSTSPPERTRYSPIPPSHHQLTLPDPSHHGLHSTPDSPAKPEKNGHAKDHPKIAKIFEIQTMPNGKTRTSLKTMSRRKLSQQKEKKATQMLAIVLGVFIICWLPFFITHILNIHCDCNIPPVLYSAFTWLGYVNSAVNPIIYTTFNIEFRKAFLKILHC
Chain of Gonadotropin-releasing hormone receptor (Homo sapiens) (P30968 whole entry, looked up): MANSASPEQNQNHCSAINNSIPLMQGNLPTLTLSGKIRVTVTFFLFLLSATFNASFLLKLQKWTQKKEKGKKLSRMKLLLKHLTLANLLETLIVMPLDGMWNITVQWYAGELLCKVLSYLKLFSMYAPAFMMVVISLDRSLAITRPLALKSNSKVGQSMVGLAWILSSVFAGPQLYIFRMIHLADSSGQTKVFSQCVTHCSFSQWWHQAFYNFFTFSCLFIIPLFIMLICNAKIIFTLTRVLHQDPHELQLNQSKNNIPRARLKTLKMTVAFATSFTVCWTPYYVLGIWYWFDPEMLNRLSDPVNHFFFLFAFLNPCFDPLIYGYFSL
Chain of Muscarinic acetylcholine receptor M1 (Homo sapiens) (P11229 whole entry, looked up): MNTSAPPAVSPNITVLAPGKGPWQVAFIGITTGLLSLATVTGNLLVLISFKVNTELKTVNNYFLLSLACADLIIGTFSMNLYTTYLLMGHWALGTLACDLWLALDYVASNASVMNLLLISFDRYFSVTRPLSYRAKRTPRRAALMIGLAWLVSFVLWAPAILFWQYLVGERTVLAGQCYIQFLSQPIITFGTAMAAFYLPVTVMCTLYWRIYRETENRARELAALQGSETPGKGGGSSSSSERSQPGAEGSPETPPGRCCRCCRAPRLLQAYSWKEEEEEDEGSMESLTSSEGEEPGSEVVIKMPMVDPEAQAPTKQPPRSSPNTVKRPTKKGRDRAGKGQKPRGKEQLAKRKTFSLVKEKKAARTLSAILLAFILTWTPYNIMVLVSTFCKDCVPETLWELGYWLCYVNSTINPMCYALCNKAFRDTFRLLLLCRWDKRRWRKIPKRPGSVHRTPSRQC

On to `Brc1ccc(Oc2ccc(Br)cc2)cc1`, for which the Potency entry in [1], in [2], in [3], in experiment [4], in experiment [5] and in [6] was “inactive” each time. Further, the Potency result in experiment [7], in [8], in experiment [9], in [10], in [11] and in experiment [12] was “inactive” in each case. The Potency entry in experiment [13], in [14], in [15], in experiment [16], in [17] and in experiment [18] was “inactive” in each case. Also, the Potency result in experiment [19] and in experiment [20] was “inactive” each time.
Take `Nc1ccn([C@H]2CC[C@@H](CO)O2)c(=O)n1`: the Potency entry in experiment [1], in [2], in [3], in [4], in experiment [5] and in [6] was “inactive” each time. For the same compound, the Potency result in experiment [7], in experiment [8], in experiment [9], in [10], in experiment [11] and in experiment [12] was “inactive” in each case. The Potency entry in [13], in experiment [14], in [15], in [16], in [17] and in [18] was “inactive” in each case. Besides, the Potency entry in [19] was “inactive”.
As for `CCN1CCCC1=O`, the Potency result in [1], in experiment [2], in [3], in experiment [4], in [5] and in [6] was “inactive” in each case. Moreover, the Potency entry in experiment [7], in experiment [8], in experiment [9], in [10], in experiment [11] and in experiment [12] was “inactive” in each case. For the same compound, the Potency result in [13], in [14], in experiment [15], in [16], in experiment [17] and in experiment [18] was “inactive” in each case. Also, the Potency entry in experiment [19] and in experiment [20] was “inactive” in each case.
For the compound `Fc1ccc(Br)cc1`, the Potency result in [1], in experiment [2], in [3], in [4], in [5] and in experiment [6] was “inactive” throughout. Besides, the Potency result in experiment [7], in experiment [8], in [9], in [10], in experiment [11] and in experiment [12] was “inactive” throughout. Also, the Potency result in [13], in [14], in [15], in experiment [16], in experiment [17] and in [18] was “inactive” each time. Moreover, the Potency entry in experiment [19] and in [20] was “inactive” throughout.
As to `Nc1ccc(Nc2ccccc2)cc1`, the Potency result in experiment [1], in [3], in [4], in experiment [5], in [6] and in experiment [7] was “inactive” each time. Also, the Potency entry in experiment [8], in [9], in experiment [10], in experiment [11], in experiment [14] and in [15] was “inactive” each time. Also, the Potency result in [16] and in experiment [17] was “inactive” in each case. In addition, the Potency is 53.9 µM (active) and inactive and 30.6 µM (active) in experiment [2]; “inactive and 3.75 µM (active)” in experiment [12]; 7.68 µM (active) and 24.6 µM (active) and 3.89 µM (active) in experiment [13].
On to `CCCCCCCCCCCC(=O)OC`, for which the Potency entry in experiment [1], in experiment [2], in experiment [3], in [4], in experiment [5] and in experiment [6] was “inactive” in each case. Besides, the Potency entry in experiment [7], in [8], in experiment [9], in experiment [10], in experiment [11] and in experiment [12] was “inactive” in each case. The Potency entry in [13], in experiment [14], in experiment [15], in experiment [16], in [17] and in [18] was “inactive” in each case. The Potency result in experiment [19] was “inactive”.
Take `CCc1ccccc1CC`: the Potency result in [1], in [2], in experiment [3], in experiment [4], in [5] and in experiment [6] was “inactive” in each case. Moreover, the Potency entry in experiment [7], in experiment [8], in [9], in experiment [10], in experiment [11] and in experiment [12] was “inactive” in each case. The Potency entry in experiment [13], in experiment [14], in experiment [15], in experiment [16], in [19] and in [20] was “inactive” throughout. The activity change, negative = inhibition in experiment [17] is 3.92% [at 18.9 µM] (inactive); in [18], -5.37% [at 19 µM] (inactive).
As to `Cc1ccc(S(=O)(=O)O)cc1C`, the Potency result in [1], in experiment [2], in experiment [3], in experiment [4], in experiment [5] and in [6] was “inactive” each time. Moreover, the Potency result in experiment [7], in [8], in experiment [9], in experiment [10], in [11] and in experiment [12] was “inactive” each time. The Potency entry in experiment [13], in experiment [14], in experiment [15], in experiment [16], in [17] and in experiment [18] was “inactive” throughout. Further, the Potency entry in [19] and in experiment [20] was “inactive” throughout.
